Source: PubChem (Sanford-Burnham Center for Chemical Genomics)
Compounds with a hit are over-represented: about 3% of the library has one in this group of screens.
SENP7 block = blocks the human protease SENP7; Q9BQF6; recombinant SENP7, Z-RLRGG-aminoluciferin luminescence, 40 min; inhibition, % at 5 µM; 330,000 compounds, 1.5% hits; AID 434973;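 active = inhibition above about 50% at the single test dose, limit read from the data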;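 note: plate controls were DMSO with enzyme for no effect and no enzyme buffer wells for full effect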
Target sequence (Q9BQF6 706-1050 limits assumed): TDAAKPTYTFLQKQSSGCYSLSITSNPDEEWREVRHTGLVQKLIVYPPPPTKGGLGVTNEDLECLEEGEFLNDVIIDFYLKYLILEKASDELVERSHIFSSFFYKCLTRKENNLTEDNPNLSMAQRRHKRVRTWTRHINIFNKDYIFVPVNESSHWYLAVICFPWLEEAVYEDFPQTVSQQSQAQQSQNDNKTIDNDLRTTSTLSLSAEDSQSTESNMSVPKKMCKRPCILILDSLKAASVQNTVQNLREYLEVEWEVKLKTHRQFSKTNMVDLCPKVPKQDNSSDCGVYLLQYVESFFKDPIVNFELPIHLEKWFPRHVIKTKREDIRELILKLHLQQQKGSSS
TRAIL sens C8 = sensitizes caspase-8 expressing cells to TRAIL. NB7+C8 cells + TRAIL, ATPlite viability luminescence. inhibition (viability loss, TRAIL sensitization), % at 10 µM. 360,000 compounds, 1% hits;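 active = compounds causing at least 50% loss of cell viability in the single-dose screen, relative to plate controls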
SENP6 inh = SENP6 protease inhibition | Q9GZR1 | 330,000 compounds, 1.8% hits | Recombinant SENP6 catalytic domain, aminoluciferin luminescence | inhibition, % at 10 µM;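 active = inhibition above about 50% at the single tested dose, limit read from the data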;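 note: plate controls were DMSO wells with enzyme for no effect and DMSO wells lacking enzyme for full effect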
SENP8 block-1 = inhibitors of human SENP8 protease; Q96LD8; recombinant SENP8, Nedd8 substrate fluorescence; inhibition, % at 20 µM; 360,000 compounds, 0.64% hits; AID 602440; in the data active = inhibition mostly above about 40%, no sharp cut-off; inactive = mostly below about 27%
PPC-1+TRAIL kill = compounds killing PPC-1 cancer cells with TRAIL present (potentiator screen, no TRAIL-free arm); AID 1443; cell killing (% activity), % at 4 µM or 5 µM; 220,000 compounds, 0.41% hits; PPC-1 cells + TRAIL, ATPLite viability luminescence;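 active = cell killing above 50% in the first pass at 4 µM, then a duplicate retest at 5 µM averaging 50% or more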;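 note: plate controls were cells with TRAIL plus DMSO for no effect and medium-only wells lacking cells for full effect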
SENP8 block-2 = SENP8 protease inhibition; Q96LD8; purified SENP8, Z-RLRGG-aminoluciferin cleavage, luminescence; inhibition, % at 10 µM; 330,000 compounds, 1.2% hits; in the data active = inhibition above about 50%
PPC-1 tox = PPC-1 cell cytotoxicity | shares compounds with PPC-1+TRAIL kill | PPC-1 viability, ATPlite luminescence, overnight | cytotoxicity, % at 5 µM | 1,200 compounds, 50% hits;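 active = reconfirmed compounds whose average cytotoxicity reaches 50% or more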;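 note: 0% = DMSO-treated cells and 100% = wells holding medium but no cells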
* marks the source's active call; other numbers are inactive results.

For Cc1csc(N(C)C(=O)CSc2nnc(COc3ccccc3C)o2)n1 the results were SENP7 block -11, TRAIL sens C8 20, SENP6 inh -13, SENP8 block-1 18, PPC-1+TRAIL kill -21, SENP8 block-2 -8 and PPC-1 tox -15.
`O=C(CC[C@H]1O[C@@H](n2ccc(=O)[nH]c2=O)[C@H](O)[C@@H]1O)N1CCN(Cc2cccc3ccccc23)CC1` gave TRAIL sens C8 -3 and SENP8 block-1 14.
Screening O=C(NC(c1ccc(Cl)cc1)c1ccsc1)C1CCN(Cc2cccc(Cl)c2)CC1 (stereo not given) returned TRAIL sens C8 28 and SENP8 block-1 10.
Screening Cc1cc(NC(=O)c2ccc3c(c2)OCCO3)ccc1NC(=O)c1ccco1 returned SENP7 block 14, TRAIL sens C8 63*, SENP6 inh 24, SENP8 block-1 5, PPC-1+TRAIL kill 51*, SENP8 block-2 2 and PPC-1 tox 50.
O=C(Cn1c(=S)[nH]c2ncccc2c1=O)NCCc1ccccc1 was read as SENP7 block 5, SENP6 inh -2, PPC-1+TRAIL kill 28 and SENP8 block-2 1.
Screening Cc1ccccc1C(=O)Nc1ccc2c(c1)CCCN2C(=O)c1cccs1 returned SENP7 block 31, TRAIL sens C8 35, SENP6 inh 45, SENP8 block-1 13 and SENP8 block-2 38.
Screening Cc1cccc(-n2ccnc2SCC(=O)c2c(N)n(C3CC3)c(=O)[nH]c2=O)c1C returned SENP7 block 1, TRAIL sens C8 19, SENP6 inh -16, SENP8 block-1 3 and SENP8 block-2 -9.
Cc1ccc(-c2nc3ccccc3n2C(C)C(=O)NC(C)(C)C)cc1 (stereo not given) was read as TRAIL sens C8 14 and SENP8 block-1 0.
CCC1(c2ccc(F)cc2)NC(=O)N(CC(=O)N2CCN(S(=O)(=O)c3ccc(C)cc3C)CC2)C1=O (stereo not given) was read as TRAIL sens C8 13 and SENP8 block-1 7.
For Cn1c(N)c(S(=O)(=O)N2CCN(Cc3ccccc3)CC2)c(=O)n(C)c1=O the results were SENP7 block -1, TRAIL sens C8 0, SENP6 inh -9, SENP8 block-1 4, PPC-1+TRAIL kill 10 and SENP8 block-2 -3.
For Cc1nc2ccc(-c3nc4ccccc4[nH]3)cc2[nH]1 the results were SENP7 block 49, TRAIL sens C8 45, SENP6 inh 57*, SENP8 block-1 -188, PPC-1+TRAIL kill 40, SENP8 block-2 16 and PPC-1 tox 38.
Cc1ccc2nc(Cl)c(/C=N/Nc3ccc(C(=O)O)cc3)cc2c1 was read as SENP7 block 4, TRAIL sens C8 78*, SENP6 inh 1, SENP8 block-1 -372, PPC-1+TRAIL kill 87*, SENP8 block-2 8 and PPC-1 tox 87*.
COc1cc(N2C(=O)c3ccccc3C2=O)c(Cl)cc1C(=O)OCC(=O)N(C)C was read as SENP7 block -3, TRAIL sens C8 -2, SENP6 inh -17, SENP8 block-1 2, PPC-1+TRAIL kill -21 and SENP8 block-2 -10.
For COc1cc(-c2cc(=O)c3ccccc3o2)ccc1O the results were SENP7 block -1, TRAIL sens C8 9, SENP6 inh 2, SENP8 block-1 12, PPC-1+TRAIL kill -23 and SENP8 block-2 -3.
Nc1nc2c(nc(SCc3ccccc3Br)n2[C@@H]2O[C@H](CO)[C@@H](O)[C@H]2O)c(=O)[nH]1 was read as SENP7 block 7, TRAIL sens C8 -5, SENP6 inh 8, SENP8 block-1 2 and SENP8 block-2 4.
`COc1ccc(N2CCN(C(=O)COC(=O)c3ccc(C)o3)CC2)cc1` gave SENP7 block -2, TRAIL sens C8 -6, SENP6 inh -10, SENP8 block-1 19 and SENP8 block-2 -6.
